Screening data as filed in PubChem BioAssay.
Pf growth 48h: Primary qHTS for delayed death inhibitors of the malarial parasite plastid, 48 hour incubation; 310,000 compounds, 5.9% hits; Potency, µM (titrated, usually from 28.7 µM), inactives show at the highest dose activity change, negative = inhibition, usual class: inhibitors; P. falciparum luciferase growth in erythrocytes, 48 h; active = well fitted inhibition curve with a large enough effect; inconclusive = small, poorly fitted or top-dose-only effect, or another doubt; inactive = no such curve, though single readings can be large or run the other way; also: % is scaled to controls: 0 for no effect and ±100 for the full control effect
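Firefly luciferase activity from engineered P. falciparum reports growth; inhibitors lower the luminescent signal. Cultures contained 2% hematocrit erythrocytes at 0.1% final parasitemia.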
Pf growth 96h: Primary qHTS for delayed death inhibitors of the malarial parasite plastid, 96 hour incubation | P. falciparum luciferase reporter growth, 96 h | Potency, µM (series often up to 28.7 µM), inactives show top-dose activity change, negative = inhibition, most hits filed as inhibitors | 320,000 compounds, 6.9% hits; active = well fitted inhibition curve with a large enough effect; inconclusive = small, poorly fitted or top-dose-only effect, or another doubt; inactive = no such curve, though single readings can be large or run the other way; also: % is scaled to controls: 0 for no effect and ±100 for the full control effect
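Two-generation exposure (96 h) targets delayed-death phenotype. Reporter parasites carrying integrated firefly luciferase, in red cells at 2% hematocrit and 0.05% parasitemia final, kept at 37 C, 5% CO2; luminescence loss indicates inhibition.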
NS1 function inh: qHTS Assay for Inhibitors of Influenza NS1 Protein Function. Potency, µM (series often up to 46.1 µM), for the others: at the highest dose activity, positive = more growth. 270,000 compounds, 0.4% hits. AID 2326, 2010; also: actives are rising curves; nearly all actives have a fitted effect of over 50% in size
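In this qHTS, NS1 from influenza A is expressed in budding yeast, where it slows growth. Cells are switched from glucose to 2% galactose medium (pH 6.0, -URA), treated with compound, and growth recovery is read at OD600.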
SARS PLP yeast: qHTS of Yeast-based Assay for SARS-CoV PLP. S. cerevisiae expressing SARS-CoV PLpro, growth rescue. Potency, µM (titrated, usually from 32.9 µM), for the others: top-dose activity, positive = growth rescue, usual class: activators. 330,000 compounds, 0.19% hits. AID 485353, 2010; also: 0% is about no effect; nearly all actives have a fitted effect of over 55% in size
* marks the source's active call; other numbers are inactive results; i = inactive; ? = inconclusive; nt = not tested or not shown; [ ] = another dose, or the depositor's remark. Shown are actives, neighbours in structure and some others; about 10% of the full set was active somewhere. Unless noted, calls follow the shape of the full dose curve. Potency is read from the fitted curve at half-maximal effect.

SMILES	Pf growth 48h	Pf growth 96h	NS1 function inh	SARS PLP yeast
Cn1c(=O)[nH]c(=O)c2c1nc([N+](=O)[O-])n2Cc1ccccc1	7.4µM*	13µM*	-5%	-2%
Cc1nn(-c2ccccc2)c(N2CCCC2)c1/C=N/NC(=S)Nc1ccccc1C(F)(F)F	?	4.7µM*	12%	-22%
CC(C)Cc1nc(SCC(=O)NCC2CCCO2)c2c(=O)n(C)c(=O)n(C)c2n1 (stereo unspecified)	1%	20%	4%	-6%
COc1ccc(S(=O)(=O)N(CC(=O)NN=C2CCN(C)CC2)c2ccc(C)cc2)cc1OC	6%	5%	27%	-7%
COc1ccccc1OCc1cc(C(=O)N2CCCC(OCc3cccnc3)C2)no1 (stereo unspecified)	2%	12µM*	-14%	nt
COc1ccccc1-c1oc2ccccc2c1C#CC1(N)CCCCC1	8.3µM*	3.3µM*	nt	-1%
Cc1cc(N2CCN(C)CC2)nc2ccc(NC(=O)c3ccccc3F)cc12	33%	9.3µM*	nt	0%
CC1CCN(c2ccc(NC(=O)Cc3ccccc3)cc2)CC1	19%	?	-4%	0%
CCC(=O)NC1(C(F)(F)F)C(=O)Nc2c1c(=O)[nH]c(=O)n2CC(C)C (stereo unspecified)	26%	-9%	3%	1%
COC(=O)[C@@]12CCCCN1[C@H](c1ccc(-c3ccc(F)cc3)cc1)[C@@H]1C(=O)N(C)C(=O)[C@@H]12	?	13µM*	nt	-2%
CCOc1cccc(C(=O)NC(=S)Nc2ccc(Cl)cc2C(=O)O)c1	37%	8%	nt	1%
CCCn1c(N)c(N(CCOC)C(=O)c2ccc([N+](=O)[O-])cc2Cl)c(=O)[nH]c1=O	1%	?	14%	-1%
COc1ccc(N2CCN(C(=O)COC(=O)CCOc3ccccc3C)CC2)cc1	13%	16%	nt	1%
OCC[n+]1c2ccccc2nc2ccc(N3CCOCC3)cc21	0.33µM*	0.26µM*	5%	-3%
O=C(CCC(=O)N1CCN(c2ccc(O)cc2)CC1)c1ccc(Br)cc1	25%	9.3µM*	0%	0%
Cc1cccc(NC(=O)Nc2ccc3c(c2)N(C)C(=O)CS3)n1	nt	10µM*	2%	-3%
COc1ccc(C2c3ccc4ccccc4c3Oc3ncn(CCN4CCOCC4)c(=N)c32)cc1OC (stereo unspecified)	9.3µM*	13µM*	1%	1%
COc1cc(C(=O)NC(=S)Nc2ccc3c(c2)C(=O)N(C)C3=O)cc(OC)c1OC	47%	6%	15%	2%
CC1CCN(S(=O)(=O)c2ccc(C(=O)N3CCOCC3)cc2)CC1	-27%	?	7%	-2%
CC(=O)Nc1sc(C)c(C)c1C(=O)OCC(=O)NCc1ccc(F)cc1	?	26%	nt	3%
COC(=O)c1ccc(CSc2nc3c(c(=O)n2-c2ccc(Br)cc2)SCC3)o1	nt	9.3µM*	-33%	14%
Oc1ccc2ccccc2c1C=Nc1ccccc1Br	2%	18%	9%	1%
C/C(=N\O)c1ccc(N2C(=O)C3CC=C(Cl)CC3C2=O)cc1 (stereo unspecified)	i	5.2µM*	4%	5%
Cc1cccnc1NC(=S)NC(=O)c1oc2ccccc2c1C	80%	37%	-18%	-1%
COc1ccc(-c2nc3ccccc3c(=O)n2CCN2CCOCC2)cc1	6%	?	?	-1%
SMILES	Pf growth 48h	Pf growth 96h	NS1 function inh	SARS PLP yeast
CCN(c1ccccc1)S(=O)(=O)c1ccc(OC)c(NC(=O)Cc2ccc(F)cc2)c1	?	10µM*	nt	5%
CCOc1ccc(NC(=O)c2ccccc2NC(=O)CN(C)CC(=O)Nc2ccc(C)cc2)cc1	10µM*	?	7%	1%
CC(=O)N1CCOc2ccc(S(=O)(=O)NCCc3ccccc3)cc21	10%	?	0%	1%
COC(=O)C1=C(C(=O)OC)[C@@H]2N(Cc3ccccc3)c3ccccc3[C@@]23C[C@@H](C(=O)OC)N(C(=O)CC(C)C)C3=N1	4.1µM*	4.7µM*	2%	2%
CC(=O)[C@@H]1[C@@H]2C(=O)N(C3CCCCC3)C(=O)[C@@H]2C2c3ccccc3C=CN21 (stereo partly specified)	?	?	?	-2%
CCOC(=O)C1=C(C)NC2=C(C(=O)C(C(=O)OCC)C(c3ccc(OC)cc3)C2)C1c1ccccn1 (stereo unspecified)	?	9%	-8%	6%
C=CCN(c1ccccc1C(=O)NCC(=O)O)S(=O)(=O)c1ccc(C)cc1	17%	5%	7%	1%
O=C(N/N=C/c1ccc(O)c(O)c1)NC12CC3CC(CC(C3)C1)C2	-20%	7%	1%	-1%
O=C(CCC(=O)N1CCN(c2ccc(O)cc2)CC1)c1cccs1	13µM*	7.4µM*	3%	-1%
COC(=O)c1ccc(OCC(=O)NCCC2=CCCCC2)c(OC)c1	nt	nt	nt	-13%
CCN(CC)S(=O)(=O)c1ccc(N2CCOCC2)c(NC(=O)CCOc2ccccc2)c1	9.3µM*	?	-20%	-4%
CC(C)(C)C(=O)CN1C2=NCCCN2c2ccccc21	-11%	?	10%	1%
COc1cc(S(=O)(=O)n2nnc3ccccc32)c(OC)cc1Cl	0%	9.3µM*	-35%	4%
COCCCNC(=O)CSc1ccsc1[N+](=O)[O-]	1%	-36%[5.75 µM]	-3%	-1%
Cc1ccc(C(C)NC(=S)NC2CCCCC2)c(C)c1 (stereo unspecified)	10µM*	5.2µM*	-104%	-5%
CO[C@]1(NC(=O)CSCC#N)C(=O)N2C(C(=O)O)=C(CSc3nnnn3C)CS[C@H]21	5%	-15%	nt	nt
Cc1cc(C)n(-c2nc3ccccc3nc2N2CCN(S(=O)(=O)c3cccc(C#N)c3)CC2)n1	4.1µM*	21%	14%	-4%
Cc1ccc(CN2CCN(CC(=O)N3CCC(C(N)=O)CC3)C2=O)cc1	nt	nt	21%	nt
O=C(CN1CCN(c2cccc(Cl)c2)CC1)NCc1ccccc1	1%	10µM*	-29%	-10%
Cc1c(C(=O)O)cc(C(C)(C)C)n1CCSCCO	54%	-1%	3%	1%
CC(=O)Oc1ccc(C(=O)O)c(OC(C)=O)c1	-1%	?	4%	0%
O=C(CSc1ccc2ccccc2n1)c1ccccc1	56%	67%	-2%	-6%
CC(C)CCNC(=O)C1(O)c2ccccc2NC(=O)N1c1ccc(Cl)cc1 (stereo unspecified)	6%	55%	-8%	-1%
O=C(Nc1ccc(N2CCN(C(=O)c3ccccc3)CC2)c(Cl)c1)c1ccco1	8.3µM*	-22%	-37%	-8%
C1CC(CN2CCOCC2)CN(Cc2nc(CC3CC3)no2)C1 (stereo unspecified)	26%	31%	2%	-2%
COc1ccc(NC(=O)CSc2nnc(C3CCCCC3)n2N)cc1	5%	16%	-4%	1%
CCCNC(=O)c1c(N)n(-c2cc(OC)cc(OC)c2)c2nc3ccccc3nc12	?	10µM*	-43%	1%
